Screening data (PubChem BioAssay)
In the library only some 12% were active in any assay of this set; here they are far more common.
INS promoter inh – inhibitors of insulin promoter-driven GFP, primary screen, imaging, TRM-6 cells (human fetal islet line), eGFP reporter, cell count; actives 0.9% (n = 130,000); reporter expression induced with tamoxifen; inhibition, % at 2 µM;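 active = inhibition above the mean plus 3 SD, with well images judged a real hit on visual review, cut at about 60% in these data, passing the limit was not always enough; inconclusive = inhibition over the cutoff but images rejected on review; inactive = inhibition not above the cutoff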
Cl transport mod – KCC2 cotransporter modulators, thallium flux, primary screen, cell-based, HEK293 KCC2, FluoZin-2 fluorescence, MLSMR; KCC2 cells, thallium flux FluoZin-2 fluorescence; actives 2.2% (n = 190,000); B-score of Tl+ flux slope (higher = more flux/activation; lower = inhibition) at 10 µM;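 active = thallium flux slope and its plate-corrected score both differing from the plate sample mean at a set confidence after two filtering rounds, in either direction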;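 note: slope of fluorescence scaled to starting intensity during 10 to 20 s after thallium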
Target sequence (Q9H2X9 whole entry, looked up): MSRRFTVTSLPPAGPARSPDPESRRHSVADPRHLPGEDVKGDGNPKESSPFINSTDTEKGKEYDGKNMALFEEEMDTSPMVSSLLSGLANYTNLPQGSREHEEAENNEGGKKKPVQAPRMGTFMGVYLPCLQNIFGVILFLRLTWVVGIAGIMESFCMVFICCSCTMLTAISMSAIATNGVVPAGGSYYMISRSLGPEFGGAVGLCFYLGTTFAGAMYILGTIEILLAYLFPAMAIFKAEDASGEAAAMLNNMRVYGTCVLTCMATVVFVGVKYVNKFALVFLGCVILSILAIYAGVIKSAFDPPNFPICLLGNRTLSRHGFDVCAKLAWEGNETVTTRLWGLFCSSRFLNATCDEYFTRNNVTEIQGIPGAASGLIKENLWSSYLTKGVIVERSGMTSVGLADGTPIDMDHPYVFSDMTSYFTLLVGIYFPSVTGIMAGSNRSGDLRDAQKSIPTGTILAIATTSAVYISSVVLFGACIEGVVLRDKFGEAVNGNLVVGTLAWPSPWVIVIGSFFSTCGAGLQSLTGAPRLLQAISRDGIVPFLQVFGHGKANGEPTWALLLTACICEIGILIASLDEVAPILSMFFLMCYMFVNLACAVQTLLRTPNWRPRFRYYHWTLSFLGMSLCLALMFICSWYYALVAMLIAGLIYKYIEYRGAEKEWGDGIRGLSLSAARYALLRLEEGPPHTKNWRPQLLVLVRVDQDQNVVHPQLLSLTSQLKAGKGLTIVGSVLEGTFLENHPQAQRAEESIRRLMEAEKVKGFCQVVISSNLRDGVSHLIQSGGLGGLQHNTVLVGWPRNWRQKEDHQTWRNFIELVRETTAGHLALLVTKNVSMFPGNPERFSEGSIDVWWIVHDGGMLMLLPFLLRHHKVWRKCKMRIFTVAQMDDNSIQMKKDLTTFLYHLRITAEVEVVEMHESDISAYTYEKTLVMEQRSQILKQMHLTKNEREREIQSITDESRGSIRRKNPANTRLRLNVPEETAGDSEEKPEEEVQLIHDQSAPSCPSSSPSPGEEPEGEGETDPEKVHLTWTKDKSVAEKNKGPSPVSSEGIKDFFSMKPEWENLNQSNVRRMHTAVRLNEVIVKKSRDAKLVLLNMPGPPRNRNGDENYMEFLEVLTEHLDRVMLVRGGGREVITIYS
Ins promoter up – insulin promoter activators in MIN6 cells, imaging, high-content screening, mouse beta cells; MIN6 insulin promoter-GFP reporter; active compounds read high; z-score at 5 µM; actives 0.3% (n = 190,000);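 active = z-score above 3 at 5 µM with at least 500 cells counted in the well; inconclusive = wells under 500 cells, flagged as cytotoxic or low count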
ROMK mod – ROMK potassium channel modulators, primary screen, cell-based, thallium flux, MLSMR library; AID 1918, 2009; ATP-sensitive inward rectifier potassium channel 1 (Homo sapiens), P48048; Tet-inducible ROMK, thallium flux fluorescence; actives lie on both sides; B-score at 10 µM; actives 2% (n = 130,000);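 active = signal ratio slope over the read window, or its plate-corrected B-score, at least 3 SD from the plate mean, either direction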;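 note: B-score of the F/F0 ratio slope over 7 to 12 s after thallium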
Lmaj promast – Leishmania major promastigote growth inhibition, primary screen; Leishmania major promastigotes, resazurin fluorescence viability; inhibition, % at 10 µM; actives 9% (n = 200,000); AID 1063, 2008; in the data active = inhibition above about 50%;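 note: promastigotes grown with compound for 44 hours at 28 °C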
WT yeast gro inh – growth inhibition of WT strain, primary screen, mitochondrial fusion inhibitor project, WT and mutant strains, chemical genetic. mitochondrial fusion phenotypic screen. inhibition, % at 10 µM. actives 2.1% (n = 190,000); in the data active = inhibition above about 58%; tested in S. cerevisiae
ROMK hit retest – ROMK channel modulator hit retest, confirmation, cell-based, thallium flux, duplicate, resupplied hits. fluorescence ratio; active compounds read low. normalized thallium flux (F/F0 slope) at 10 µM. actives 54% (n = 3,000). shares compounds with ROMK mod;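 active = Flux at 10 µM at least 3 SD below or above vehicle control mean in one or both replicates; inconclusive = no clear call, values can overlap the other calls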
* marks the source's active call; other numbers are inactive results; i = inactive; ? = inconclusive; nt = no result given.

SMILES	INS promoter inh	Cl transport mod	Ins promoter up	ROMK mod	Lmaj promast	WT yeast gro inh	ROMK hit retest
COc1ccc(Cn2c(C)nc3oc4cc(OC)ccc4c(=O)c3c2=O)cc1	nt	-0.17	0.35	-0.039	10	0	nt
Cc1cc(C(=O)CN2C(=O)NC(C)(c3cccc(Br)c3)C2=O)c(C)n1Cc1ccco1 (stereo not given)	nt	0.64	nt	nt	34	22	?
CCC(C)(C)c1ccc(OCCCC[n+]2cccc(C)c2)c(C(C)(C)CC)c1	-11	0.84	?	-4.1*	100*	98*	0.047*
COC(=O)C1CCN(C(=O)CCC2CCCCC2)CC1	nt	-2.3	-0.73	-1.1	-7	-1	nt
COc1ccccc1NC(=O)C1C2CCCCC21 (stereo not given)	nt	0.34	-0.99	0.99	2	-14	nt
CCOC(=O)c1n[nH]c2ccccc12	-11	-0.4	-0.03	2.2*	-9	-9	0.073
CCCCCC1CCC(C(=O)O)CC1 (stereo not given)	57	nt	0.4	-0.78	-4	4	nt
CC(=NCCCn1ccnc1)c1c(C)[nH]n(-c2ccc([N+](=O)[O-])cc2)c1=O	nt	0.62	-0.52	-0.92	20	8	nt
Cc1ccc(-c2nnc(CSc3nnc(COc4ccccc4)n3-c3ccccc3)o2)cc1	-12	-2.4	-1.2	-3.5*	41	49	0.053*
CCCC(=O)NCCc1ccc(F)cc1	11	0.65	nt	nt	-1	-2	nt
CC1(C)CC(=O)C2=C(C1)OC(N)=C(C#N)C21CCN(Cc2ccccc2)CC1	-57	-1.6	0.16	nt	-3	3	nt
COc1ccc(N=Cc2c(O)c3ccccc3n2C(C)=O)cc1	nt	i	1.8	nt	nt	nt	0.033*
Cc1ccc(SCc2cc(=O)[nH]c(Nc3nc(C)c4ccccc4n3)n2)cc1	32	-2.5	-0.15	nt	0	21	nt
COc1ccc(/C=N/NC(=O)c2cccnc2)cc1CSc1nc2ccccc2s1	nt	-0.92	1	nt	0	32	0.083
Cc1cc[n+](-c2[nH]c(=O)sc2/C=N/N=C(\[O-])c2ccccc2)cc1C	nt	0.018	0.21	-6.6*	-8	5	0.047*
COC(=O)c1c(C)nc(C)c2c(=O)oc3ccccc3c12	-11	-0.27	nt	nt	-5	13	?
Cc1cc(Cl)n2c(nc3cc(F)c(F)cc32)c1C#N	-118	-1.9	0.88	-7.2*	91*	81*	0.053*
Cn1c(=O)c2c(nc(N3CCOCC3)n2CCSc2ncccn2)n(C)c1=O	nt	0.4	nt	nt	-4	-11	nt
Cc1ccc(S(=O)(=O)Nc2ccccc2C(N)=O)cc1	-403	-1.1	-0.23	nt	-2	8	nt
COc1cccc(NC(=O)N2CCN(c3nc(-c4cccc(OC)c4)cs3)CC2)c1	nt	-2.2	-0.39	nt	nt	nt	0.068*
CN1C(C(=O)c2ccccc2)=C(N)c2ccccc2S1(=O)=O	nt	-0.84	nt	3*	1	-19	0.066*
COc1ccc(C(=O)Nc2ncc3c(n2)CC(c2ccco2)CC3=O)cc1 (stereo not given)	nt	0.21	-0.5	-6.5*	0	13	0.073
CC(C)c1ccc(NC(=O)COc2ccccn2)cc1	nt	-0.075	-0.6	0.27	1	16	nt
Cc1ccc(-c2nn(-c3ccccc3)cc2C2SCC(=O)N2Cc2ccccc2)o1 (stereo not given)	?	-0.41	0.31	nt	15	47	0.078
Cc1cc2nnc(SCC(=O)N3CCCCC3)n2c(N)n1	nt	0.82	0.52	1.3*	9	0	0.083
SMILES	INS promoter inh	Cl transport mod	Ins promoter up	ROMK mod	Lmaj promast	WT yeast gro inh	ROMK hit retest
COc1cccc(CC2(CO)CCCN(Cc3c(C)cc(C)cc3-n3cccn3)C2)c1 (stereo not given)	nt	-1.3	-1.2	-3.7*	34	15	0.055*
O=C(N/N=C/c1c(O)n(-c2ccccc2Cl)c(=O)c2ccccc12)C1COc2ccccc2O1 (stereo not given)	-184	-1.9	0.41	nt	-10	4	nt
OC1CCN(C(c2ccc3ncccc3c2)c2nnnn2C2CCCCC2)CC1 (stereo not given)	-77	0.026	-0.04	nt	5	0	nt
Cc1ccc(OCC(O)CN2CCN(CC(O)COC(C)C)CC2)c(C(C)(C)C)c1 (stereo not given)	-200	0.63	0.1	-3.7*	77*	22	0.062*
Cc1c(NC(=O)CSc2nnc(-c3ccncc3)o2)c(=O)n(-c2ccccc2)n1C	36	2.2	0.98	nt	-1	-12	nt
COc1cc(CNCCc2ccccc2)ccc1OCc1ccc(Cl)nc1	-32	0.33	nt	-3.7*	100*	24	0.057*
COc1cccc(CN2C(=O)c3cccc(N)c3C2=O)c1	30	0.35	-0.3	-2.1*	-4	-18	0.057*
O=C(CO/N=C/c1ccc(OC(F)F)cc1)NC1CCCC1	nt	-0.52	0.18	-0.99	4	10	nt
COc1cc(CNCCc2ccc(S(N)(=O)=O)cc2)ccc1OCc1ccc(Cl)cc1	nt	0.31	-2.6	-2.6*	100*	13	0.058*
CCOC(=O)NC(Nc1sc2c(c1C(=O)OC)CCN(C)C2)(C(F)(F)F)C(F)(F)F	44	0.42	-0.02	-0.04	9	1	0.076
N#C/C(=C\c1cccnc1)C(=O)NC1CCCCC1	-10	0.64	2.7	-5.3*	47	7	0.036*
COc1ccccc1-c1cc(C(F)(F)F)nc(S(=O)(=O)CCCC(=O)N2CCOCC2)n1	23	nt	0.29	-3.4*	100*	0	?
Cc1ccc(NC(=O)Nc2ccnc(-c3cccnc3)n2)cc1	23	nt	-0.23	3.1	40	-30	nt
O=C(O)CCC(NC(=O)C1CCCN1C(=O)OCc1ccccc1)C(=O)O (stereo not given)	nt	0.37	nt	1.5*	-6	-10	0.084
CC(C)NC(=O)CN(c1cccc(Br)c1)S(C)(=O)=O	14	1.1	-0.72	1.8	-3	7	nt
CCc1nnc(NS(=O)(=O)c2ccc(N/C=C/C(=O)c3ccc(OC)cc3)cc2)s1	nt	-0.39	0.11	4.1*	-7	-5	0.094
O=S(=O)(NCCc1cn2ccccc2n1)c1ccc2c(c1)OCCO2	nt	0.78	0.7	nt	-2	-2	nt
Nc1nonc1C(=O)NCCNCc1ccccc1OCc1ccc(F)cc1	-65	-0.44	-1.5	nt	19	4	0.062*
CCC(C)Nc1nc(OC)nc(N(C)C#N)n1 (stereo not given)	nt	nt	0.2	1.8	0	3	nt
Cc1cccc(-n2c(-c3csc(C)c3C)n[nH]c2=S)c1	-50	3.9	0.1	nt	-7	37	nt
